Only a selection was taken, and hits are over-represented in it overall.
Cycloheximide cs – Cycloheximide Counterscreen for Small Molecule Inhibitors of Shiga Toxin; max response, %; cell reporter, cycloheximide protein synthesis inhibition counterscreen; 12% of 300,000 active; AID 2314, 2010; in the data active means max response mostly above about 13%, no sharp cut-off; inactive means mostly below about 14%; further: read at 38.3 µM for the half of the compounds with a filed dose; 0% is about no effect
FBPA Giardia inh – qHTS Assay for Inhibitors of Fructose-1,6-bisphosphate Aldolase from Giardia Lamblia; purified Giardia FBPA; Potency, µM (top dose mostly 59.6 µM), for the others: at the highest dose activity, negative = inhibition, most hits filed as inhibitors; 0.71% of 290,000 active; further: potency means the concentration at half of the fitted maximal effect; on the % scale 0 is the no-effect control and ±100 the full control effect; nearly all actives have a fitted effect of over 55% in size
Target sequence (A8B2U2 whole entry, looked up): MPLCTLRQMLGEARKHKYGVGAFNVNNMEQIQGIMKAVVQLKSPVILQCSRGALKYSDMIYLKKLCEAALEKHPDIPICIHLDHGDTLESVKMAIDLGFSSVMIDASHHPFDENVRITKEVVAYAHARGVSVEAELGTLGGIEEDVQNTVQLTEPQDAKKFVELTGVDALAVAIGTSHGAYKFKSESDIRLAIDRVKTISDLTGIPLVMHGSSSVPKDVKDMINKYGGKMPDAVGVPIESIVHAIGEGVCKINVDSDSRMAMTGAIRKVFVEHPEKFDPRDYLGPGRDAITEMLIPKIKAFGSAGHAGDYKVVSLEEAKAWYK
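40 nM FBPA preincubated 10 min at RT with compound (up to 57.5 uM final), then substrate plus GAPDH/TPI/NAD/arsenate coupling and diaphorase/resazurin added. Fluorescence read after 20 min at RT, 525/598 nm.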
LmPK inhibitor – qHTS Assay for Inhibitors of Leishmania Mexicana Pyruvate Kinase (LmPK). purified LmPK, Kinase-Glo ATP luminescence, 1 h. Potency, µM (titrated, usually from 57.5 µM), for the others: at the top dose activity change, negative = inhibition, usual class: inhibitors. 0.37% of 290,000 active. AID 1721, 2009; further: potency means the concentration at half of the fitted maximal effect; on the % scale 0 is the no-effect control and ±100 the full control effect
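Screened at intermediate enzyme activity to detect both inhibitors and activators: LmPK at 0.1 nM, with a 0.5 nM enzyme column as activation reference. PEP 0.5 mM, ADP 0.1 mM; ATP detected by luminescence after 1 h.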
RE007 growth inh – qHTS Assay for Inhibitors of the HIV-1 protein Vpr | S. pombe RE007 Vpr strain, BacTiter-Glo ATP luminescence, 24 h | Potency, µM (highest dose often 92.2 µM), inactives show at the top dose activity change, negative = less growth, actives largely listed as inhibitors | 0.21% of 360,000 active; active means well fitted falling curve with a large enough effect; further: potency means the concentration at half of the fitted maximal effect; on the % scale 0 is the no-effect control and ±100 the full control effect; nearly all actives have a fitted effect of over 50% in size
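Fission yeast strain RE007, carrying one chromosomally integrated HIV-1 vpr copy, was seeded at OD 0.01 in PMG+AL medium with 23 nL pinned compound. After 24 h at 30 °C and 99% humidity, viability was read by BacTiter-Glo luminescence.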
TbPYK inhibitor – qHTS of Trypanosoma Brucei Inhibitors. pyruvate kinase (Trypanosoma brucei), Q57TT1. TbPYK enzyme, Kinase-Glo Plus ATP luminescence, 45 min. Potency, µM (series often up to 76.8 µM), inactives show at the top dose activity, negative = inhibition, usual class: inhibitors. 0.12% of 410,000 active; further: potency means the concentration at half of the fitted maximal effect; on the % scale 0 is the no-effect control and ±100 the full control effect; nearly all actives have a fitted effect of over 50% in size
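Screened from lowest to highest concentration, compounds were pinned into TbPYK/substrate mixtures, and ADP (130 uM final) was added. Plates sat at room temperature for 45 min prior to Kinase-Glo Plus detection by luminescence.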
Shiga inhibitor – A qHTS for Small Molecule Inhibitors of Shiga Toxin. inhibition, % at 38.7 µM. Vero cells, Shiga toxin protein synthesis inhibition reporter. 9.2% of 290,000 active; in the data active means inhibition mostly above about 28%, no sharp cut-off; inactive means mostly below about 43%; further: 0% is about no effect
* = called active by the depositor; ? = inconclusive; . = not tested or not shown; [ ] = dose if it differs, or a comment. Unless noted, the call rests on the fitted dose curve; in most records, active means well fitted curve in the direction sought with a large enough effect; inconclusive means small, poorly fitted or top-dose-only effect, or another doubt; inactive means no such curve, though single readings can be large; an effect the other way counts as inactive or inconclusive.

SMILES	Cycloheximide cs	FBPA Giardia inh	LmPK inhibitor	RE007 growth inh	TbPYK inhibitor	Shiga inhibitor
COc1ccccc1NC(=O)c1ccc2[nH]c(C)c(C)c2c1	40*	-19%	0%	-23%	-6%	128*
CC1CC(C)CN(C(=O)CSc2nnc(-c3ccco3)o2)C1 (centres undefined)	13*	3%	-4%	8%	1%	47
CC(/C=C/c1ccc2c(c1)OCO2)=N\NC(=O)c1cccc([N+](=O)[O-])c1	20*	17%	-1%	15%	-3%	35
N#Cc1nc(-c2ccc(OCc3ccccc3)cc2)oc1NCCCn1ccnc1	-1	7%	12%	0%	-4%	11
O=[N+]([O-])c1cc(/C=N/O)ccc1Oc1ccccc1Cl	53*	-4%	-4%	-5%	3%	50*
CCOc1ccc(C(=O)c2cccs2)cc1	27*	0%	0%	?	0%	44
Cc1ccccc1/C=C/C12NC(=O)CN1c1ccccc1C2(C)C (centres undefined)	24*	-5%	2%	-1%	-5%	63
Cc1cccc(/N=C/c2nc(-c3ccccc3Br)oc2O)n1	21*	-8%	5%	-5%	2%	32
COc1ccccc1C(=O)NNC(=O)c1ccncc1	2	-3%	0%	0%	-5%	33
CCCCn1nnc(NC(=O)c2ccc(-c3cccc([N+](=O)[O-])c3)o2)n1	16	-1%	1%	.	.	20
CC(C)CN1CCc2nc(N3CCN(C)CC3)ncc2C1	.	.	.	.	9%	.
Cc1cccc(/C=C2\Oc3cc(OS(C)(=O)=O)ccc3C2=O)c1	26*	7%	0%	-12%	3%	36
CSc1ccc(/C=N/N2CCN(c3ccccc3)CC2)cc1	-1	4%	-7%	8%	6%	17
O=C(Cn1ncc2c3ccccc3n(Cc3cccc(Cl)c3)c2c1=O)Nc1ccc(F)cc1F	.	.	.	.	-2%	.
COc1cccc(NS(=O)(=O)NC(=O)c2c[nH]c3ccccc23)c1	45*	.	-4%	-5%	1%	53
O=C(CSc1nnc(-c2ccccc2Br)n1-c1ccccc1)c1ccc(F)cc1	.	.	.	.	-14%	.
CCN1C(=O)S/C(=C/c2ccsc2)C1=O	26	1%	-6%	-19%	1%	77
O=C(NCc1ccccc1)c1c[nH]c2ccc(S(=O)(=O)Nc3ccc4c(c3)OCCO4)cc2c1=O	12	-5%	7%	-2%	-10%	49*
O=C1c2ccccc2C(=O)c2c(O)ccc(O)c21	.	-26%	.	.	.	.
O=C(NCCCn1ccnc1)C(=O)c1c[nH]c2ccccc12	15	1%	0%	12%	-2%	-4
O=C(N/N=C/c1ccc(OC(=O)c2ccccc2Br)cc1)c1ccccn1	-3	.	-13%	-15%	-4%	-16
CCOC(=O)c1ccccc1NC(=O)N1CC(C)Oc2ccc(C)cc21 (centres undefined)	.	.	.	.	-3%	.
COc1ccc(CNC(=O)c2ccc(NC(=O)C3=CSCCO3)cc2)cc1	28*	.	5%	1%	5%	71*
Cc1occc1C(=O)NCCCc1ccccc1	25*	3%	-1%	28%	-12%	117
Cn1cc(/C=C2\C(=O)NC(=O)N(c3ccccc3)C2=O)c2ccccc21	-5	1%	12%	4%	-2%	-10
COC(=O)c1cccc(NC(=O)COc2cccc([N+](=O)[O-])c2)c1	16*	0%	1%	-2%	6%	23
Cc1nc2ccccc2c2oc(C(=O)N3CCC(C)CC3)cc12	20*	3%	6%	-1%	3%	60*
CC(C)CCNC(=O)c1cc2c(s1)-c1ccccc1S(=O)(=O)C2	16*	7%	8%	?	-5%	15
COc1ccc(C)cc1NC(=O)N1CC(C)Sc2ccccc21 (centres undefined)	.	.	.	.	6%[15.4 µM]	.
Cc1cccc(-c2nnc(SCc3cc(=O)c4cccc(Cl)c4[nH]3)n2C)c1	.	.	.	.	-6%	.
